The text below walks through data of PubChem BioAssay.

A short description of assay [1]: liver-stage malaria parasite growth inhibition, primary screen, cell-based, HepG2, luciferase luminescence, HepG2 viability (AID 624349).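 Further: 100% = mean of DMSO negative control wells on the same plate.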 The note with it: P. berghei liver stage in HepG2, luciferase luminescence, concentration not given here; parasite load remaining: stronger effect = lower value; viability: measured here: HepG2 viability without parasites.
Assay [2] in a line: stimulators of nuclear beta-catenin in C2C12, primary screen, imaging, WNT3A-conditioned medium, mouse C2C12, NPC library (AID 1117326; in the data active means nuclear beta-catenin stimulation mostly above about 4.2%, no sharp cut-off; inactive means mostly below about 10%). Particulars: stronger effect = higher value.
Assay [3] is described as follows: stimulators of insulin release from INS-1E, primary screen, cell-based, 5 mM glucose, NPC library (AID 1117329;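 active means compound raises insulin release from rat beta cells at 5 mM glucose, no numeric limit stated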). The note with it: rat INS-1E insulin secretion, at 10 µM, stronger effect = higher value.
Assay [4] is described as follows: growth inhibition of GSK3B-pretreated HCT116 cells – cell-based, CellTiter-Glo, 0.2 to 20 µM (AID 1117336;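 active means compounds lowering colon cancer cell viability after pretreatment blocking the GSK3B kinase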). Particulars: HCT116 viability after GSK3B inhibitor, at 20 µM, stronger effect = higher value.
A short description of assay [5]: inhibition of endothelial tube formation, primary screen, imaging, VEGF stimulated, CD31 staining, tube area, NPC library (AID 1117340;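 active means compound that reduces growth-factor-driven endothelial tube area in a mixed cell culture, no cutoff stated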). The note with it: VEGF-stimulated ADSC/ECFC co-culture, at 10 µM, stronger effect = higher value.
The nature of assay [6]: glucagon-like peptide 1 release enhancers, primary assay, NCI-H716 cell line, NPC library (AID 1117341;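 active means compound raises GLP1 secretion from the human gut endocrine cells, with no numeric limit stated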). Particulars: NCI-H716 cells, at 10 µM, stronger effect = higher value.
Assay [7] in a line: HCT116 colon cancer cell growth inhibition, primary screen, CellTiter-Glo luminescence, NPC library (AID 1117342;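 active means compounds that lower survival of HCT116 colon cancer cells in the luminescence readout, no numeric limit stated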). Particulars: at 20 µM (top of the series).
Assay [8] can be described thus: CellTiter-Glo luminescent readout of SW480 viability loss, NPC library primary (AID 1117343;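 active means compounds that lower viability of the colon cancer cells in the luminescence readout, with no numeric limit stated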). Particulars: CellTiter-Glo luminescence; at 20 µM (top of the series). In general terms: ATP-based viability assays read luminescence as a measure of living cells.
Assay [9] can be described thus: decreased DLD-1 cellular survival, CellTiter-Glo luminescent readout, NPC compound collection, primary HTS (AID 1117346;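 active means compounds that lower survival of DLD-1 colon cancer cells in the luminescence readout, no cutoff given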). Particulars: DLD-1 viability, CellTiter-Glo luminescence; at 20 µM (top of the series).
The target in assay [10] is 6-phosphogluconate dehydrogenase, decarboxylating (Homo sapiens) (UniProt P52209). Description: 6PGD enzyme inhibitors, primary screen, biochemical, human, recombinant enzyme, NADPH absorbance (AID 1159550;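 active means at least 20% inhibition of 6-phosphogluconate dehydrogenase activity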). Particulars: recombinant 6PGD, NADPH absorbance 341 nm; at 10 µM; stronger effect = higher value.
Sequence of 6-phosphogluconate dehydrogenase, decarboxylating (Homo sapiens) (P52209 whole entry, looked up): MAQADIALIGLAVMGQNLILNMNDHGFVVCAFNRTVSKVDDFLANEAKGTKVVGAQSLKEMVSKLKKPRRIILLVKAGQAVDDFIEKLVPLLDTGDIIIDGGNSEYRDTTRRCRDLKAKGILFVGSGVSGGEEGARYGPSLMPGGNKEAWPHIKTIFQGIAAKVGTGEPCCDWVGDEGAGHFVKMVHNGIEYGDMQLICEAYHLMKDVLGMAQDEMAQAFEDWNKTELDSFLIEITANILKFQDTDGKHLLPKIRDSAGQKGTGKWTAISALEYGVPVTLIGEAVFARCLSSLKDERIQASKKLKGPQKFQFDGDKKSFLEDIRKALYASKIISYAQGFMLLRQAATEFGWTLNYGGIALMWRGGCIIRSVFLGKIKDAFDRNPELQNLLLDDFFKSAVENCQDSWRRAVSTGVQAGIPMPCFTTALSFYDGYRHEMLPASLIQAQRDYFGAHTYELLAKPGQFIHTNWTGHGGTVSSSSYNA

For orientation: viability means a read-out of living cells in per cent, often relative to untreated cells. By inhibition is commonly meant the relative decrease from the control value, in per cent.

Where “and” joins values, the source holds several entries; their conditions need not be identical. Equal values may be shown once. Calls of active or inactive are those of the source. Unless noted, no stated cut-off is given here; in the data, active means parasite load remaining mostly below about 12% (no sharp cut-off); inactive means mostly above about 10%.

With `Nc1ccc(C(=O)Oc2ccccc2)c(O)c1`, the parasite load remaining in assay [1] is 67.6% (inactive). Further, the viability in [1] was determined as 172%. Further, the nuclear beta-catenin stimulation is 0.2% (inactive) in assay [2] (at 10 µM) and 2.9% in assay [2] (stimulation, at 2 µM). The insulin secretion stimulation in assay [3] is 0.9% (inactive). Moreover, in [4], the viability decrease was -26.7% (inactive). The tube area decrease in assay [5] was 4.5% (inactive). In addition, in assay [6], the GLP1 secretion stimulation is 0.7% (inactive). The inhibition of viability in assay [7] was 3% (inactive). Also, the viability decrease (inhibition) in assay [8] was -17.2% (inactive); in [9], 17.2% (inactive). In assay [10], the inhibition was -7.23% (inactive).
As for `CCOC(=O)OC(C)OC(=O)[C@@H]1N2C(=O)[C@@H](NC(=O)[C@H](N)c3ccccc3)[C@H]2SC1(C)C` (stereo partly drawn), the parasite load remaining in assay [1] was 83% (inactive) and 78.3% (inactive). The viability in assay [1] is 104% and 79.2%. Further, the nuclear beta-catenin stimulation is 1.2% (inactive) in [2] (at 10 µM) and 2.5% in [2] (stimulation, at 2 µM). Also, the insulin secretion stimulation in assay [3] was 0.3% (inactive). Moreover, the viability decrease in assay [4] was -28.2% (inactive). Also, in [5], the tube area decrease is 5.9% (inactive). For the same compound, the GLP1 secretion stimulation in [6] was -3.1% (inactive). Also, in [7], the inhibition of viability is -1.7% (inactive). Also, the viability decrease (inhibition) in assay [8] is -35.9% (inactive); in assay [9], -10.2% (inactive). Besides, in [10], the inhibition is -1.65% (inactive).
`COc1ccc(CN(CCN(C)C)c2ncccn2)cc1`: the parasite load remaining in assay [1] was 161% (inactive) and 52.7% (inactive). Moreover, in [1], the viability is 86.2% and 91.9%. The nuclear beta-catenin stimulation in assay [2] (at 10 µM) is 1.3% (inactive); in [2] (stimulation, at 2 µM) it was 2.3%. Further, the insulin secretion stimulation in assay [3] is 1.5% (inactive). Further, the viability decrease in assay [4] is -26.6% (inactive). Also, the tube area decrease in assay [5] is 5% (inactive). In [6], the GLP1 secretion stimulation was 4.9% (inactive). In assay [7], the inhibition of viability was 14.6% (inactive). Further, the viability decrease (inhibition) was 4.3% (inactive) in [8] and -22.1% (inactive) in [9]. Besides, the inhibition in assay [10] was 0.837% (inactive).
On to `CC(=O)[C@@]1(O)CC[C@H]2[C@@H]3C[C@H](C)C4=CC(=O)C=C[C@]4(C)[C@@]3(F)[C@@H](O)C[C@@]21C`, for which, in assay [1], the parasite load remaining is 127% (inactive). In addition, the viability in assay [1] was 102%. The nuclear beta-catenin stimulation is 2.3% (inactive) in assay [2] (at 10 µM) and 0.2% in [2] (stimulation, at 2 µM). For the same compound, the insulin secretion stimulation in assay [3] was -1.1% (inactive). Further, the viability decrease in [4] was -45.9% (inactive). For the same compound, the tube area decrease in assay [5] was -16% (inactive). Further, the GLP1 secretion stimulation in assay [6] is -0.3% (inactive). In addition, the inhibition of viability in assay [7] was -1.33% (inactive). In addition, the results for the viability decrease (inhibition) in assay [8] and in [9] were -18.3% (inactive) and -7.2% (inactive), respectively. Also, the inhibition in assay [10] is 15.2% (inactive).
Turning to `O=c1oc2c(O)c(O)cc3c(=O)oc4c(O)c(O)cc1c4c23`, the parasite load remaining in assay [1] was 130% (inactive). Further, in assay [1], the viability was 65.1%. Moreover, the nuclear beta-catenin stimulation in [2] (at 10 µM) is -1.4% (inactive); in assay [2] (stimulation, at 2 µM), 2.3%. Also, in assay [3], the insulin secretion stimulation is -0.1% (inactive). Besides, the viability decrease in assay [4] was 24.7% (inactive). In [5], the tube area decrease was 58% (active). In addition, the GLP1 secretion stimulation in assay [6] is -2.3% (inactive). Further, the inhibition of viability in [7] was 19.7% (inactive). The viability decrease (inhibition) in assay [8] is 75.1% (active); in assay [9], 30.7% (inactive). In [10], the inhibition is -6.65% (inactive).
In the case of `CCC[C@H](N[C@@H](C)C(=O)N1[C@H](C(=O)O)C[C@@H]2CCCC[C@@H]21)C(=O)OCC`, the parasite load remaining in assay [1] is 98.2% (inactive) and 68.9% (inactive) and 42.7% (inactive). Further, the viability in assay [1] is 70.3% and 83% and 98.6%. In addition, the nuclear beta-catenin stimulation in [2] (at 10 µM) was 1.3% (inactive); in [2] (stimulation, at 2 µM) it was 0.5%. Also, the insulin secretion stimulation in assay [3] is 2.3% (inactive). The viability decrease in assay [4] is -3% (inactive). Also, the tube area decrease in [5] was 14.1% (inactive). The GLP1 secretion stimulation in assay [6] is -2.9% (inactive). In addition, in [7], the inhibition of viability was 18.1% (inactive). Moreover, the viability decrease (inhibition) in [8] is 0% (inactive); in assay [9], 6% (inactive). Moreover, the inhibition in assay [10] was -5.32% (inactive).
Regarding `Cc1cc(CC(=O)O)n(C)c1C(=O)c1ccc(Cl)cc1`, the parasite load remaining in assay [1] was 103% (inactive) and 101% (inactive) and 54.3% (inactive). Further, the viability in assay [1] is 94.3% and 67.7% and 106%. Further, the nuclear beta-catenin stimulation in [2] (at 10 µM) is -0.6% (inactive); in assay [2] (stimulation, at 2 µM) it was 1.7%. For the same compound, the insulin secretion stimulation in assay [3] was 2.6% (inactive). In addition, the viability decrease in assay [4] was -27.2% (inactive). Further, in [5], the tube area decrease is 15.1% (inactive). For the same compound, in [6], the GLP1 secretion stimulation was -1.1% (inactive). Besides, the inhibition of viability in [7] is 1.13% (inactive). Also, the viability decrease (inhibition) was 14.7% (inactive) in [8] and -17.6% (inactive) in assay [9]. In addition, the inhibition in [10] was -4.85% (inactive).
Take `Nc1ccc(S(=O)(=O)Nc2ccc(Cl)nn2)cc1`: in assay [1], the parasite load remaining was 128% (inactive) and 127% (inactive) and 54.3% (inactive). For the same compound, the viability in assay [1] was 105% and 69.3% and 92.4%. The nuclear beta-catenin stimulation in assay [2] (at 10 µM) was 3.3% (inactive); in assay [2] (stimulation, at 2 µM), 4.5%. For the same compound, in [3], the insulin secretion stimulation is 1% (inactive). Moreover, in [4], the viability decrease is 6.1% (inactive). The tube area decrease in assay [5] was 12.6% (inactive). The GLP1 secretion stimulation in assay [6] is -1.5% (inactive). In addition, the inhibition of viability in assay [7] is -6.17% (inactive). In addition, the viability decrease (inhibition) in assay [8] was 15.5% (inactive); in [9] it was 0.7% (inactive). Besides, the inhibition in [10] was 10.1% (inactive).
As for `O=C(O)c1ccccc1O`, the parasite load remaining in [1] is 90.3% (inactive) and 39.7% (inactive). For the same compound, the viability in assay [1] is 79.5% and 93.6%. Further, the nuclear beta-catenin stimulation in assay [2] (at 10 µM) was 0.5% (inactive); in [2] (stimulation, at 2 µM) it was -0.8%. Moreover, the insulin secretion stimulation in [3] is -0.3% (inactive). Also, the viability decrease in assay [4] was 7.5% (inactive). For the same compound, in assay [5], the tube area decrease is 5.9% (inactive). Besides, in assay [6], the GLP1 secretion stimulation was 6% (inactive). Further, the inhibition of viability in [7] is 10.8% (inactive). Further, the viability decrease (inhibition) in assay [8] is -3.3% (inactive); in assay [9], -1.7% (inactive). In assay [10], the inhibition is 1.06% (inactive).
For the compound `CC(=O)NCCCCCC(=O)O`, the parasite load remaining in assay [1] is 132% (inactive). The viability in assay [1] turned out to be 98.6%. Moreover, the nuclear beta-catenin stimulation is 0.2% (inactive) in [2] (at 10 µM) and 0.7% in [2] (stimulation, at 2 µM). Besides, in assay [3], the insulin secretion stimulation was 1.2% (inactive). The viability decrease in assay [4] was -17.4% (inactive). For the same compound, in assay [5], the tube area decrease is -4.2% (inactive). Moreover, the GLP1 secretion stimulation in assay [6] is -0.1% (inactive). Also, in [7], the inhibition of viability is -1.55% (inactive). Moreover, the results for the viability decrease (inhibition) in assay [8] and in [9] were 24.9% (inactive) and -11.9% (inactive), respectively. The inhibition in [10] was -3.52% (inactive).
`CCn1cc(C(=O)O)c(=O)c2cc(F)c(N3CCNCC3)nc21`: the parasite load remaining in assay [1] is 165% (inactive) and 68.7% (inactive) and 19.5% (inactive). The nuclear beta-catenin stimulation in assay [2] (at 10 µM) is -0.6% (inactive); in [2] (stimulation, at 2 µM) it was 0.6%. Further, the insulin secretion stimulation in [3] is -0.1% (inactive). In addition, the viability decrease in assay [4] is 5.9% (inactive). In assay [5], the tube area decrease was 2.1% (inactive). For the same compound, the GLP1 secretion stimulation in assay [6] was -2.8% (inactive). Moreover, in assay [7], the inhibition of viability was -6.97% (inactive). In addition, the viability decrease (inhibition) in assay [8] was -275% (inactive); in assay [9] it was -18.4% (inactive). For the same compound, the inhibition in assay [10] was -18.3% (inactive).
With `NC(=O)NC(=O)Cc1ccccc1`, the parasite load remaining in [1] was 87.8% (inactive) and 56.5% (inactive). For the same compound, the viability in assay [1] is 68% and 92%. In addition, the nuclear beta-catenin stimulation in assay [2] (at 10 µM) was 0.2% (inactive); in assay [2] (stimulation, at 2 µM) it was -0.4%. In addition, in assay [3], the insulin secretion stimulation was 1.3% (inactive). The viability decrease in assay [4] was -10.2% (inactive). The tube area decrease in assay [5] was 2.3% (inactive). Further, the GLP1 secretion stimulation in assay [6] was -2.2% (inactive). For the same compound, in assay [7], the inhibition of viability is -3.67% (inactive). Further, the viability decrease (inhibition) in assay [8] was 38.8% (inactive); in [9] it was -11.6% (inactive). The inhibition in assay [10] was 7.97% (inactive).
